Source: PubChem BioAssay (NCI)
Compounds without any hit were thinned out: in the full panel of roughly 83,000, 20% have a hit.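 Cell lines were cultured in 96-well plates, exposed to a single compound concentration, and assessed for percent growth 48 hours later.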 Unmarked numbers belong to inactive results. Activity calls are given as the source filed them. Rule for the calls: active = growth percent below 10; inactive = the rest.

These compounds were tested on MDA-MB-468 breast (assay: NCI-60 one-dose screen, 48 h (100 = growth as untreated, 0 = no growth, -100 = all killed)). Details: 10 µM unless noted.

| SMILES | growth |
| --- | --- |
| O=C(Nc1ccc(N2CCNCC2)cc1)c1[nH]ncc1Nc1ncnc2sc3c(c12)CCC3 | -83.5% (active) |
| O=C(O)c1ccc2c(c1)C(=O)N(Cc1ccccc1)C2=O | 96.2% |
| CCOC(=O)c1c(C)nc2c(c1N)C(=O)C(=O)N2Cc1ccc(OC)cc1 | 95% |
| C[C@@H](Nc1ncnc2ccc(-c3cnc(Cl)c(NS(C)(=O)=O)c3)cc12)c1ccccc1 | 30.8% |
| O=C(Nc1ccc(I)cc1F)c1cc(Cl)ccc1O | -1.5% (active) |
| CC1(C)C(=O)/C(=C\c2ccco2)C[C@]2(C)[C@H]3CC=C4[C@@H]5C[C@](C)(C(=O)O)CC[C@]5(C)CC[C@@]4(C)[C@]3(C)CC[C@@H]12 | -47.2% [100 µM] (active) |
| Cc1cc(Nc2nc(N3CCN(C)CC3)nc3ccccc23)n[nH]1 | 90% |
| O=C1C(Cl)=C(NCc2ccco2)C(=O)c2ccccc21 | 25% |
| CN1CCN(c2ccc(/C=N/n3cnc4oc(-c5ccccc5)cc4c3=N)cc2)CC1 | 97.6% |
| COc1ccc(S(=O)(=O)NCCCNc2nccc(-c3c(-c4ccc(F)cc4)nc4sccn34)n2)cc1 | 61.2% |
| CN(C)CCn1cc(-c2ccc3c(Nc4ccc(CC(=O)Nc5cccc(F)c5)cc4)ncnc3c2)cn1 | -82.9% [30 µM] (active) |
| Nc1nc(N)c(-c2ccc(Cl)c(Cl)c2)c(CBr)n1 | 84% |
| CCCCS(=O)(=O)c1cc(Nc2ccc(O)c3c2C(=O)c2ccccc2C3=O)ccc1C | 76.4% |
| COc1ccc2[nH]c(O)c(/C=c3/cc4c(c(-c5ccc(F)cc5)n3)=Nc3ccccc3-4)c2c1 | 67.4% |
| CC(C)(C)c1cc(/C=N\NC(=O)/C=C/C=C/c2ccc3c(c2)OCO3)c(O)c(C(C)(C)C)c1 | 70.7% |
| CCOC(=O)c1sc(NC(=O)COc2ccc(/C=C3\Cc4ccc(Cl)cc4C3=O)cc2)nc1C | 115% |
| Cc1cc2nc(CC(=O)c3ccccc3)c(=O)[nH]c2cc1C | 103% |
| O=C1c2c(c3c4cccnc4[nH]c3c3ccc4ccccc4c23)C(=O)N1CCN1CCNCC1 | 87.1% |
| CCOc1ccc(C(C[N+](=O)[O-])Sc2ccccc2N)cc1 (centres undefined) | -58.4% (active) |
| COc1ccc2nc(C)cc(Nc3ccc(Cl)cc3)c2c1 | 87.2% |
| COc1cc2nc(-c3ccc(Cl)cc3)cc(OCCCN3CCCCC3)c2cc1OC | 47.7% |
| O=C1c2c(c3c4cc(Br)ccc4[nH]c3c3ccc4ccccc4c23)C(=O)N1CCN1CCNCC1 | 79.6% |
| O=C(c1ccccc1)C1C(=O)N2C(=S)N(c3ccccc3)C(=O)C2C1c1ccc(Cl)cc1 (centres undefined) | 0.678% (active) |
| C=CCn1c(CN2CCN(c3cc4c(cc3F)c(=O)c(C(=O)O)cn4C3CC3)CC2)n[nH]c1=S | 105% |
